A selection: hits, their analogues and other compounds. The true share with any hit is near 1.4%.
PfHsp40 yeast = compounds rescuing yeast from Plasmodium falciparum HSP40 toxicity | S. cerevisiae expressing PfHsp40, growth rescue, ATP luminescence | growth rescue, % at 12.5 µM | hit rate 0.68% among 340,000; in the data active = growth rescue above about 28%, passing the limit was not always enough; inconclusive = no clear call, values can overlap the other calls;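 note: yeast W303a lacking pdr1 and pdr3 grown in galactose medium; growth measured after three days at 30 °C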
Sa RN4220 lethal = S. aureus RN4220 growth inhibition; hit rate 0.33% among 330,000; OD600, 16 h; inhibition, % (test concentration not listed); in the data active = inhibition above about 85%;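 note: plate controls were untreated cells for no effect and reference antibiotic for full effect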
Y pestis TopoI = blocks Yersinia pestis topoisomerase I activity. Y. pestis Topo-I cleavage product accumulation, plate reader. activity, % at 10 µM. hit rate 0.064% among 360,000; in the data active = activity above about 50%, passing the limit was not always enough; inconclusive = no clear call, values can overlap the other calls
BJeLR lethal = kills HRASV12-expressing BJeLR cells; AID 1554; inhibition, % (concentration not given with the values); BJeLR (HRASV12) viability, CellTiter-Glo ATP luminescence, 48 h; hit rate 0.17% among 300,000; in the data active = inhibition above about 50%; inconclusive = no clear call, values can overlap the other calls
PrP UTR inh = inhibition of PrP 5' UTR reporter expression. inhibition, % (no concentration beside the values). AID 488862. hit rate 0.35% among 340,000. cell-based PrP 5' UTR mRNA reporter, plate reader; in the data active = inhibition above about 52%; note: 0 = median of the neutral control wells
Sa ugtP lethal = kills S. aureus RN4220 lacking UgtP. growth inhibition, % (no concentration beside the values). hit rate 0.54% among 330,000. S. aureus RN4220 ugtP deletion, OD600 growth, 16 h; in the data active = growth inhibition above about 68%;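 note: plate controls were untreated wells for no effect and antibiotic for full effect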
PrP UTR cherry = prion 5' UTR mRNA inhibition, cherry-pick retest. shares compounds with PrP UTR inh. cell-based prion protein 5' UTR reporter, plate reader. inhibition, % at 2.5 µM. hit rate 48% among 1,100; in the data active = inhibition above about 54%; inconclusive = no clear call, values can overlap the other calls
Numbers without * were called inactive; ? = inconclusive; . = no result given.

SMILES | PfHsp40 yeast | Sa RN4220 lethal | Y pestis TopoI | BJeLR lethal | PrP UTR inh | Sa ugtP lethal | PrP UTR cherry
Cn1c2ccccc2c(=O)c2cc(C#CC3(O)CCCCC3)ccc21 | 4 | 3 | 8 | 12 | 65* | 10 | 34
C(=N\Nc1ccc2ccccc2n1)/c1ccc2c(c1)OCCO2 | -1 | . | -13 | 13 | 83* | . | 69*
CN1CC(C(=O)N[C@]2(C)O[C@@]3(O)C4CCCN4C(=O)C(Cc4ccccc4)N3C2=O)CC2c3cccc4[nH]cc(c34)CC21 (stereo partly drawn) | . | 0 | . | . | . | -8 | .
Cc1ccc2c(c1)C1C(CO2)C(c2ccccc2)[C@]2(C)C(=O)Nc3cc(F)ccc3C(=O)N12 (stereo partly drawn) | . | -11 | . | . | . | 0 | .
O=C(COc1ccccc1Cl)Nc1ccc(CN2CCCCC2)cc1 | 0 | 11 | 10 | -2 | 66* | 4 | -24
CC(C)(C)C(C(Oc1ccc(Cl)cc1)n1cncn1)n1nnnc1C(c1cccc(Cl)c1)N1CCCCC1 (stereo not drawn) | . | . | . | 3 | . | . | .
CC1=CC2OC3CC4OC(=O)C=CC=CC(C(C)O)OCC(O)C(C)CC(=O)OCC2(CC1O)C4(C)C31CO1 (stereo not drawn) | . | . | 5 | . | 95* | . | 95*
Cc1cc2c(cn1)C(CCC#N)(CCC#N)c1ccccc1-2 | 54* | -2 | 1 | -4 | -36 | -2 | .
O=C(NCc1ccc2c(c1)OCO2)C1CCCN(S(=O)(=O)c2cccc3cccnc23)C1 (stereo not drawn) | 1 | 1 | -2 | 0 | 78* | 9 | ?
Cc1ccccc1COC(=O)c1cc([N+](=O)[O-])ccc1N1CCOCC1 | 10 | 3 | 0 | 3 | -6 | 4 | .
CCCCCCSc1ccc(C2N[C@@](CC(C)C)(C(=O)OC)C3C(=O)N(CC)C(=O)C23)cc1 (stereo partly drawn) | . | -8 | . | . | . | 2 | .
N#Cc1cccc(CN2CCC(=O)N(C(CO)Cc3ccccc3)CC2)c1 (stereo not drawn) | . | 7 | . | . | . | 1 | .
Cc1[nH]nc2ccc(-c3cncc(OC[C@@H](N)Cc4c[nH]c5ccccc45)c3)cc12 | -1 | . | -12 | . | 95* | . | 91*
O=C(c1ccc2c(c1)OCO2)N1CCC2(CC1)Oc1ccc(Cl)cc1C(=O)C21CC(c2cccnc2)=NO1 (stereo not drawn) | -1 | 1 | 34 | -8 | 53* | 0 | -5
COc1ccc(C2CC(=O)C=C(c3ccc(Oc4ccccc4)cc3)C2)cc1OC (stereo not drawn) | . | 2 | . | . | . | 17 | .
O=C1CCC(C(=O)N2CSCC2C(=O)O)N1 (stereo not drawn) | . | 0 | . | . | . | 2 | .
COC1=C(C)C(=O)C2=C(C1=O)C(CO)N1C(C#N)C3CC4C(C1C2N1CCOC41)N3C (stereo not drawn) | -1 | . | 3 | . | 76* | . | 92*
Cc1cc(C2=NNC(=NC3CC3)SC2)c(C)n1-c1ccccc1 | 0 | 0 | -3 | 19 | 94* | 2 | 94*
O=C(CN1C(=O)c2ccccc2S1(=O)=O)c1ccc(OC(F)F)cc1 | -1 | 1 | -1 | 3 | 67* | 5 | 64*
COCCn1c(C)cc(C(=O)CSc2nnc(C)s2)c1C | -1 | -1 | -5 | -1 | 57* | 8 | 72*
CCCc1nc(SCC(=O)Nc2ccccc2)c2c(=O)n(C)c(=O)n(C)c2n1 | 0 | 6 | -11 | -6 | -66 | -4 | .
COc1ccc(CCNC(=O)Cn2cnc3sc(C)c(-c4ccc(F)cc4)c3c2=O)cc1OC | -1 | -1 | 11 | 5 | 73* | 5 | ?
COc1cc([C@@H]2c3cc4c(cc3[C@H](O)[C@H]3COC(=O)[C@H]23)OCO4)cc(OC)c1OC | 0 | . | -1 | 42 | 67* | . | 85*
O=C(CN1C(=O)c2ccccc2S1(=O)=O)c1ccccc1F | 0 | 1 | -1 | 15 | 28 | 4 | .
O=C(NN=Cc1cn(-c2ccccc2)nc1-c1ccc(F)cc1)c1ccc(Br)o1 | . | -36 | . | . | . | -20 | .
Oc1ccc(N=Nc2ccc3c(c2)OCCO3)c(O)c1 | -1 | -5 | -6 | 9 | 20 | 6 | .
O=C(Nc1cccnc1)OC1CCCCC1 | 1 | 5 | -4 | 2 | 75* | 0 | -36
COCCN(C(=O)c1ccccc1F)c1nc(-c2ccc(OC)cc2)cs1 | -2 | -7 | -17 | 3 | -34 | 39 | .
